PubChem BioAssay AID504427 (National Center for Advancing Translational Sciences (NCATS), 2011)
This is one part of the list. Calls of active or inactive are those of the source.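 The calls were made as follows: active = compound that inhibits Clk2 kinase in the dose series, with an IC50 potency reported; inactive = no inhibition seen.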

Target: Dual specificity protein kinase CLK2 (Homo sapiens) (UniProt P49760)
Assay: Kinase Inhibition Study on Inhibitors of CDC-like Kinase 2 (Reaction Biology data)
Details: Reaction Biology kinase assay, 10 uM ATP
Text: NIH Molecular Libraries Probe Production Centers Network [MLPCN] NIH Chemical Genomics Center [NCGC] MLPCN Grant: 1R03MH084827-01 Assay Submitter (PI): Tom Misteli NCGC Assay Overview: Alternative splicing of pre-mRNAs plays a major role in the regulation of eukaryotic gene expression. Alternative splicing is now thought to be one of the primary reasons for the complexity of higher organisms leading to an average of three protein isoforms per gene. Aberrant splicing can lead to a number of diseases and is known to play a role in rare genetic diseases such as progeria syndrome. Hutchinson-Gilford Progeria Syndrome (HGPS) is a pediatric premature aging disease caused by a spontaneous mutation in the lamin A/C (LMNA) gene due to a single point mutation in the lamin A gene effecting 1 in 4 million people. To identify both specific splicing modulators of the lamin A gene as well as general splicing modulators, a cell-based HTS assay was developed using a minigene reporter system (AIDs, 1459 & 1487). […] This AID summarizes the characterization of lead compounds in Clk2.
All kinase reactions were performed using 10 uM ATP in the assay. 100% activity was taken from kinase reactions with DMSO alone (the vehicle used for compound stock solutions).

Dual specificity protein kinase CLK2 (Homo sapiens), sequence (P49760 whole entry, looked up): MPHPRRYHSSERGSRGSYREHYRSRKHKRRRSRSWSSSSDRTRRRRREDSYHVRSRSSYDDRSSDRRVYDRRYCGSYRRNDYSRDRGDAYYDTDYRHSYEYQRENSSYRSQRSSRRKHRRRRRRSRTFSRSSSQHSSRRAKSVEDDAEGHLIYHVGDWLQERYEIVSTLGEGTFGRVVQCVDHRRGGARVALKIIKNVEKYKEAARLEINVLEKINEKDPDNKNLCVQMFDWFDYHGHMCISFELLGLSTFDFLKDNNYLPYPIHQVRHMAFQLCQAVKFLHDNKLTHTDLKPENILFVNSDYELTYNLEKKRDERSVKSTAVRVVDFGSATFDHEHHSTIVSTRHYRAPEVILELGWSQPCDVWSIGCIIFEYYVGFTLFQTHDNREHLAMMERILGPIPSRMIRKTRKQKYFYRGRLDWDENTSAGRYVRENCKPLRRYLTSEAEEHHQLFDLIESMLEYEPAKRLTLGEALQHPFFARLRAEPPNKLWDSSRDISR

Potency, active:
c1coc(CCNc2ncnc3ccc(-c4ccc5c(c4)OCO5)cc23)c1 0.801 µM
CN(Cc1cncn1C)c1ncnc2ccc(-c3ccc4c(c3)OCO4)cc12 15 µM
c1nc(N2CCOCC2)c2cc(-c3ccc4c(c3)OCO4)ccc2n1 1.67 µM
CC(Nc1ncnc2ccc(-c3ccc4c(c3)OCO4)cc12)c1ccco1 (centres undefined) 8.37 µM
